Measurements taken from PubChem BioAssay AID1508608 (The Scripps Research Institute Molecular Screening Center, 2020).
Among all 2,300 compounds or so, about 20 (0.9%) were called active. The entries come from a sample that favours actives as a whole. A number with no mark means an inactive call.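 Rule for the calls: active = mean activation across replicates above 26.72%, the hit cutoff set for this confirmation screen; inactive = the rest.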

What follows are compounds tested against G-protein coupled receptor 151 (Homo sapiens) (UniProt Q8TDV0) (assay: GPR151 agonism via beta-arrestin recruitment – cell-based, PathHunter beta-arrestin, luminescence, set 2, confirmation (AID 1508608;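 note: 0% = plate median of compound wells and 100% = EA reagent high control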)). Settings: GPR151 PathHunter beta-arrestin cells, 90 min, at 11.2 µM, active compounds read high; 100% = signal from added EA reagent unless noted.
G-protein coupled receptor 151 (Homo sapiens), sequence (Q8TDV0 whole entry, looked up): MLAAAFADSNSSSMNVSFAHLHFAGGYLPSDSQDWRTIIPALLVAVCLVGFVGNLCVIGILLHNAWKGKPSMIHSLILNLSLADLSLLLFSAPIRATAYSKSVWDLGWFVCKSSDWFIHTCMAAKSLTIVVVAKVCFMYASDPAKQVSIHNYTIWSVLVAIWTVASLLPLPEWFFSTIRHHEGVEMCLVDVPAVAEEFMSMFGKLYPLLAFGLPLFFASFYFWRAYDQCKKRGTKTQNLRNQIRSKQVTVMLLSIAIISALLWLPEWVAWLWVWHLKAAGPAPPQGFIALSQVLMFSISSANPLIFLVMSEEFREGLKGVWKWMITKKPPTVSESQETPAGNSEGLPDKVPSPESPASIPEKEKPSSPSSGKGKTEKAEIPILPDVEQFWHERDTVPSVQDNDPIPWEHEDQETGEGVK

SMILES | activation
CCCCOc1ccc(C(=O)Nc2ccc(Cl)cc2C(=O)c2ccccc2)cc1 | -0.96%
O=C(Nc1ccc(Cl)cc1C(=O)c1ccccc1)c1cc([N+](=O)[O-])ccc1Cl | -4.58%
CC[n+]1c(/C=C/C=C2\N(C)c3ccccc3C2(C)C)n(-c2ccccc2)c2ccc(C)cc21 | 19.5%
CCOC(=O)c1nc2ccccc2c(=O)n1-c1ccc(C)cc1Br | -0.06%
COCCOC(=O)C1=C(C)OC(N)=C(C#N)C12C(=O)N(CC(=O)OC)c1ccccc12 (stereo not given) | -4.79%
C[C@H]1CC[C@@H]2[C@@H](C)[C@H]3[C@H](CC4[C@@H]5CC=C6CC(O[C@@H]7O[C@H](CO)C(O[C@@H]8O[C@@H](C)[C@H](O)[C@@H](O)[C@H]8O)[C@H](O)[C@H]7O[C@@H]7O[C@@H](C)[C@H](O)[C@@H](O)[C@H]7O)CC[C@]6(C)[C@H]5CC[C@@]43C)N2C1 (stereo not given in full) | 81.8% (active)
CCn1c(/C=C/C=C2\N(C)c3ccccc3C2(C)C)[n+](Cc2ccccc2)c2ccccc21 | 35.2% (active)
CC[n+]1c(/C=C/C=C2\N(C)c3ccccc3C2(C)C)n(-c2ccccc2)c2cc(Cl)ccc21 | 13.7%
C[C@@H]1O[C@@H](O[C@H]2C[C@@H](O)[C@]3(CO)[C@H]4[C@H](O)C[C@]5(C)[C@@H](C6=CC(=O)OC6)CC[C@]5(O)[C@@H]4CC[C@]3(O)C2)[C@H](O)[C@H](O)[C@H]1O | 13.4% [setting not given]
CCCCn1c(C)c(C(=O)OCC)c2cc(OC(=O)CCC)c3ccccc3c21 | 1.16%
